Screening results: PubChem BioAssay, The Scripps Research Institute Molecular Screening Center
Hits are enriched below; roughly 1.1% of the tested compounds scored in any of these assays.
MOR-DOR ag = agonists of OPRM1-OPRD1 heterodimerization, primary screen, cell-based, luminescence | activation, % at 9.3 µM | AID 504326, 2011 | cells | 340,000 tested, 0.3% active | Mu-type opioid receptor (Homo sapiens) + Delta-type opioid receptor (Homo sapiens), …; in the data active = activation above about 18%
MOR-DOR inv ag = inverse agonists of MOR-DOR heterodimerization, primary screen, cell-based, luminescence; AID 504357, 2011; 340,000 tested, 0.21% active; cell-based MOR-DOR heterodimer luminescence, inverse agonism; inhibition, % at 9.3 µM; in the data active = inhibition above about 22%, passing the limit was not always enough
HTR5A inv ag = HTR5A inverse agonists in luminescence cell assay, primary screen, counter-screen for OPRM1-OPRD1 heterodimer inverse agonist project, full-deck HTS; 340,000 tested, 0.083% active; inhibition, % at 9.3 µM; HTR5A cell line, inverse agonism; in the data active = inhibition mostly above about 23%, no sharp cut-off; inactive = mostly below about 18%
Target sequence (P47898 whole entry, looked up): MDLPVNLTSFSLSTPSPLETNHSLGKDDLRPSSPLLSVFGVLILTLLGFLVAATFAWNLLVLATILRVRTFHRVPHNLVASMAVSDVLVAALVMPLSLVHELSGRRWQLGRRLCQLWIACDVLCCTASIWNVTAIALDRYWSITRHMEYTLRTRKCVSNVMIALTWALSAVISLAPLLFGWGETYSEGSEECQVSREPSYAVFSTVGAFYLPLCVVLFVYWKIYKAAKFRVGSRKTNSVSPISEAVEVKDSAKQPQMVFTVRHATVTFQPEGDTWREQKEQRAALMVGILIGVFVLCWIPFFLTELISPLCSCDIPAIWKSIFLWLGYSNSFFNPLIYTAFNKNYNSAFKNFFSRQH
HTR5A ag ctr = HTR5A agonists in luminescence cell assay, primary screen, counter-screen for OPRM1-OPRD1 heterodimer agonist project, full-deck HTS. 5-hydroxytryptamine receptor 5A (Homo sapiens), P47898. 340,000 tested, 0.61% active. cell-based. activation, % at 9.3 µM; in the data active = activation mostly above about 9.5%, no sharp cut-off; inactive = mostly below about 7.6%
Numbers stand for hits; 0 = inactive.

SMILES | MOR-DOR ag | MOR-DOR inv ag | HTR5A inv ag | HTR5A ag ctr
COc1ccc(NC(=O)C2CCCNC2)cc1OCC(C)C (stereo not drawn) | 0 | 0 | 0 | 0
CCN1C(=O)[C@@H]2Cc3c([nH]c4ccccc34)C(c3cc(OC)c(OC)c(OC)c3)N2C1=S (stereo partly drawn) | 0 | 0 | 0 | 0
COc1ccc(-n2c(=O)c(CCC(=O)N3CCC(C)CC3)nc3ccccc32)cc1 | 0 | 0 | 0 | 0
Cc1cccc(Nc2nc(CC(=O)O)cs2)c1 | 0 | 0 | 0 | 11.3
O=C(NCCCc1ccccc1)C(=O)NCC1OCCN1S(=O)(=O)c1cc(F)ccc1F (stereo not drawn) | 0 | 0 | 0 | 0
CCOC(=O)c1nnn(-c2nonc2N)c1COc1ccccc1 | 0 | 0 | 0 | 11
Cc1nn(CC(=O)N2CCN(C(=O)c3ccco3)CC2)c(C)c1[N+](=O)[O-] | 0 | 0 | 0 | 0
COC(=O)c1cccc(C23CC4(C2)[C@H](CN(Cc2ccc(-c5ccccc5)cc2)[C@@H]4c2ccccc2)C3c2ccc(Cl)nc2)c1 (stereo partly drawn) | 0 | 0 | 0 | 0
O=C(Cn1c(=O)sc2ccccc21)Nc1ccc(S(=O)(=O)N2CCCC2)cc1 | 0 | 0 | 0 | 0
CC(C(=O)N1CCOCC1)c1ccc([N+](=O)[O-])cc1 (stereo not drawn) | 0 | 0 | 0 | 0
CCOC(=O)Nc1c2ccccc2nc2ccccc12 | 0 | 0 | 0 | 0
Fc1ccccc1NC(=S)N1CCN(Cc2ccc3c(c2)OCO3)CC1 | 0 | 0 | 0 | 12
Cc1cc(C)c(CN2CCN(C(=O)Cn3cnc(C(=O)Nc4ccc(C)c(C)c4)n3)CC2)c(C)c1 | 0 | 0 | 0 | 8.5
Cc1ccc(CSc2nnc(-c3ccncc3)n2CC2CCCO2)cc1 (stereo not drawn) | 0 | 0 | 0 | 0
CCn1cc(Cl)c(C(=O)N2N=C(c3ccc4ccccc4c3)CC2c2ccccc2O)n1 (stereo not drawn) | 0 | 0 | 0 | 11.8
C[C@@]12CCC=C[C@H]1[C@H](c1ccc(C(F)(F)F)cc1)N(Cc1ccccc1)C2=O | 0 | 0 | 0 | 13
CCOC(=O)c1c(-c2ccc(F)cc2)csc1NC(=O)CCN1CCOCC1 | 0 | 0 | 0 | 0
Cc1cc(=O)[nH]c(N2CCN(C(c3ccccc3)c3ccccc3)CC2)n1 | 0 | 0 | 0 | 0
O=C(CCl)N=c1sccn1Cc1ccc(Cl)cc1Cl | 77 | 0 | 0 | 53
O=C(NCC1CCN(Cc2ccccc2F)CC1)Nc1ccccc1F | 0 | 0 | 0 | 0
COc1ccc(NC(=O)CN2CCOCC2)cc1S(=O)(=O)N1CCCCC1 | 0 | 0 | 0 | 0
CC(C)(C)c1cc(Cl)ccc1OCCn1ccnc1 | 0 | 0 | 0 | 0
Cc1ccc(-n2c(=O)[nH]c3c(C(N)=O)nc(-c4ccc(C)o4)nc32)cc1 | 0 | 0 | 0 | 11
Cc1cccc(Cl)c1NC(=S)NN | 0 | 0 | 0 | 13.2
CC1(C)Cc2cccc(OCC(=O)OCC(=O)Nc3ccccc3)c2O1 | 0 | 0 | 0 | 0
SMILES | MOR-DOR ag | MOR-DOR inv ag | HTR5A inv ag | HTR5A ag ctr
CN(Cc1ccccc1)C(=O)C1CCN(S(=O)(=O)c2cc([N+](=O)[O-])ccc2Cl)CC1 | 0 | 0 | 0 | 13
COc1ccc(-c2ccc(SCC(=O)N3CCCC3)nn2)cc1OC | 0 | 0 | 0 | 11
CCCC(=Nc1ccccc1OC)C1=C(O)CC(c2ccccc2)CC1=O (stereo not drawn) | 0 | 0 | 0 | 0
CCN(c1ccccc1)S(=O)(=O)c1ccc(C(=O)NCC(c2cccs2)N(C)C)cc1 (stereo not drawn) | 0 | 0 | 0 | 0
O=C(c1ccc2c3c(cccc13)CC2)C1CCCN(C(=O)c2ccc(=O)[nH]c2)C1 (stereo not drawn) | 0 | 0 | 0 | 13
COc1ccc(C(=O)O)cc1NC(=S)NC(=O)c1ccc(-c2ccc(Cl)cc2)o1 | 0 | 0 | 0 | 0
Cc1ccc(C)c(OCCC(=O)OCC(=O)Nc2cccc(S(=O)(=O)N3CCCC3)c2)c1 | 0 | 0 | 0 | 0
CC(=O)OC1C=CCC2C(=O)c3cccc(O)c3C(O)C12 (stereo not drawn) | 0 | 0 | 0 | 0
Cc1ccc(NC(=S)NNC(=O)Nc2ccccc2)cc1 | 0 | 33.7 | 29.4 | 0
Cc1nc([N+](=O)[O-])c(C(=O)OCc2ccccc2Br)n1C | 0 | 0 | 0 | 0
Oc1ccc(Cl)cc1N=Cc1sc2ccccc2c1Cl | 0 | 0 | 0 | 0
CC(C)c1ccc(C2=NN(c3ccccc3)C(=O)CC2)cc1 | 0 | 0 | 0 | 0
O=C(NC1CCCCC1)N1CCN(c2ccc(Cl)cc2)CC1 | 0 | 0 | 0 | 0
CNC(=S)N(Cc1cc2cc(OC)c(OC)cc2[nH]c1=O)C1CCCC1 | 0 | 0 | 0 | 13.1
COc1cc(S(=O)(=O)NCc2cccnc2)c(OC)cc1Br | 0 | 0 | 0 | 10.0
CCCC(=O)OCCNc1cc(Sc2nccn2C)c2nonc2c1[N+](=O)[O-] | 0 | 40.2 | 0 | 0
CCOC(=O)C(=CNc1ccc(NC2=NCC(C)S2)cc1)C(=O)OCC (stereo not drawn) | 0 | 0 | 0 | 9.8
COc1cccc(N2CCN(Cc3nc(N)nc(Nc4ccccc4OC)n3)CC2)c1 | 0 | 0 | 0 | 14.1
CCCOC(=O)c1cccc(Nc2nc(-c3cccnc3)nc3ccccc23)c1 | 0 | 0 | 0 | 14
O=C(NC1CCCCC1)C(c1cccnc1)N(C(=O)CCl)c1cccc(Cl)c1 (stereo not drawn) | 34.6 | 0 | 0 | 36.3
CCCOc1ccc(C(=O)NNC(=S)NC(=O)c2cc(-c3ccc(Cl)cc3)nc3ccccc23)cc1 | 0 | 61 | 75 | 0
Cc1nc(C)c(C(=O)NNS(=O)(=O)c2ccccc2)s1 | 0 | 0 | 0 | 10
COc1ccc(-n2nnnc2-c2cccnc2)cc1 | 0 | 0 | 0 | 10.4
CNC[C@@H](CC1CCCCC1)NC[C@H](CC(C)C)NCCc1cccc(C(F)(F)F)c1 | 24.5 | 0 | 0 | 12.6
O=C(CCl)N=c1sccn1Cc1ccccc1Cl | 66 | 0 | 0 | 85
SMILES | MOR-DOR ag | MOR-DOR inv ag | HTR5A inv ag | HTR5A ag ctr
N#CC1C(=O)NC(c2ccccc2)=CC1c1ccccc1 (stereo not drawn) | 0 | 69 | 52 | 0
Cn1c(-c2c(N)n(CCCc3ccccc3)c3nc4ccccc4nc23)nc2ccccc21 | 57.9 | 0 | 0 | 0
CCC(C)C(N)C1=NC(C(=O)N[C@@H](CC(C)C)C(=O)N[C@H](CCC(=O)O)C(=O)N[C@H](C(=O)N[C@H]2CCCCNC(=O)[C@H](CC(N)=O)NC(=O)[C@@H](CC(=O)O)NC(=O)[C@H](Cc3cnc[nH]3)NC(=O)[C@@H](Cc3ccccc3)NC(=O)[C@H]([C@@H](C)CC)NC(=O)[C@@H](CCCN)NC2=O)[C@@H](C)CC)CS1 (stereo partly drawn) | 0 | 0 | 0 | 0
COc1cc(/C=N/NC(=O)NC2CCCCC2)cc(OC)c1O | 0 | 0 | 0 | 0
O=C(OCc1c(-c2ccccc2)ncc2ccccc12)c1ccccc1C(F)(F)F | 0 | 0 | 0 | 0
COc1ccccc1NC(=S)N(Cc1ccccc1)Cc1cccs1 | 0 | 0 | 0 | 9.3
Cc1ccc(/C=N/NC(=O)c2cc(-c3ccccc3)nc3ccccc23)o1 | 0 | 0 | 0 | 0
CCCC(=O)C1=C(O)C(C(=O)OC)C(C)(C)CC1=Nc1cccc2ccccc12 (stereo not drawn) | 0 | 0 | 0 | 10
CCc1sc(C(=O)NCCCn2ccnc2)cc1Br | 0 | 0 | 0 | 10.0
O=C(COC(=O)c1cccnc1SCC(=O)NCc1ccccc1)NCc1ccccc1 | 0 | 0 | 0 | 0
Cc1ccc(Cl)cc1-n1c(SCC(=O)NCCC2=CCCCC2)nc2n[nH]c(C)c2c1=N | 0 | 0 | 0 | 0
